High-throughput results: PubChem, The Scripps Research Institute Molecular Screening Center
This is a sample that favours compounds with a hit; in the whole collection about 1.1% have one here.
OPRM1-OPRD1 inv = inverse agonists of MOR-DOR heterodimerization, primary screen, cell-based, luminescence. cell-based MOR-DOR heterodimer luminescence, inverse agonism. 0.21% of 340,000 active. inhibition, % at 9.3 µM. Mu-type opioid receptor (Homo sapiens) + Delta-type opioid receptor (Homo sapiens), …. AID 504357, 2011; in the data active = inhibition above about 22%, passing the limit was not always enough
Target sequence (P35372 whole entry, looked up): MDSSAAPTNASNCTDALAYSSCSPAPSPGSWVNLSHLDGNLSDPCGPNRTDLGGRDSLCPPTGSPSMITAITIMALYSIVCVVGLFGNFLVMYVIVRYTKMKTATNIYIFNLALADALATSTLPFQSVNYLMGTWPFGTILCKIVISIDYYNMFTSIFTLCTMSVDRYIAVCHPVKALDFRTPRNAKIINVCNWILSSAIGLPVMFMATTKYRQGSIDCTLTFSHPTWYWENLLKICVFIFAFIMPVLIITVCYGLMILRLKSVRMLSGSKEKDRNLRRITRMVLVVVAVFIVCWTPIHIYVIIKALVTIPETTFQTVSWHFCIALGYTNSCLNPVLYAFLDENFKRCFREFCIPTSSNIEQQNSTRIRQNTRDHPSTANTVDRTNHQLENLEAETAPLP
Target sequence (P41143 whole entry, looked up): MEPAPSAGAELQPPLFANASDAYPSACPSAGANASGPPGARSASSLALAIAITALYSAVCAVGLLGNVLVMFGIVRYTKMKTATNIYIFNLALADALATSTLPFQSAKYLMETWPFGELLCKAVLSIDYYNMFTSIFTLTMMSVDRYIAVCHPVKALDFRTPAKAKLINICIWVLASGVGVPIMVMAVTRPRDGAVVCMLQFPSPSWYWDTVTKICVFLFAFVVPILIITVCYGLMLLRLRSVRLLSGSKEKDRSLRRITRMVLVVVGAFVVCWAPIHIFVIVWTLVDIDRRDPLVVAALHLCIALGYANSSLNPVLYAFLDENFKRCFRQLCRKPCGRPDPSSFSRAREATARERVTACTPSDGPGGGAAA
HTR5A ag = HTR5A agonists in luminescence cell assay, primary screen, counter-screen for OPRM1-OPRD1 heterodimer agonist project, full-deck HTS | 5-hydroxytryptamine receptor 5A (Homo sapiens), P47898 | cell-based | activation, % at 9.3 µM | 0.61% of 340,000 active | AID 504692, 2011; in the data active = activation mostly above about 9.5%, no sharp cut-off; inactive = mostly below about 7.6%
OPRM1-OPRD1 ag = agonists of OPRM1-OPRD1 heterodimerization, primary screen, cell-based, luminescence; Mu-type opioid receptor (Homo sapiens) + Delta-type opioid receptor (Homo sapiens), …; cells; activation, % at 9.3 µM; 0.3% of 340,000 active; AID 504326, 2011; in the data active = activation above about 18%
HTR5A inv ctr = HTR5A inverse agonists in luminescence cell assay, primary screen, counter-screen for OPRM1-OPRD1 heterodimer inverse agonist project, full-deck HTS; 5-hydroxytryptamine receptor 5A (Homo sapiens), P47898; HTR5A cell line, inverse agonism; inhibition, % at 9.3 µM; 0.083% of 340,000 active; AID 504634, 2011; in the data active = inhibition mostly above about 23%, no sharp cut-off; inactive = mostly below about 18%
Numbers stand for hits; n = inactive.

SMILES	OPRM1-OPRD1 inv	HTR5A ag	OPRM1-OPRD1 ag	HTR5A inv ctr
Nc1cccc2nsnc12	n	n	n	n
Cc1cccc(N(Cc2ccccc2)C(=O)CCl)c1	n	65	67	n
Cc1c(C(=O)Nc2nc3ccccc3[nH]2)oc2ccccc12	n	11.0	n	n
Cc1ccc([N+](=O)[O-])cc1S(=O)(=O)Nc1ccc(OCC(=O)N2CCOCC2)cc1	n	n	n	n
CN1C(=O)C(O)(CC(=O)/C=C/c2ccco2)c2ccccc21 (stereo not drawn)	n	9.6	n	n
CC(=O)Oc1ccc(C(c2ccc(OC(C)=O)cc2)c2ccccn2)cc1	n	34	58	n
CC(=O)c1ccc(N=C2C(=O)Nc3ccccc32)cc1	53	n	n	n
CCCCC(=O)Nc1sc2c(c1C(=O)OCC)CCC(C=O)=C2Cl	n	12.3	n	n
CC(=O)Nc1ccc(NC(=O)CCCN2C(=O)c3ccccc3C2=O)cc1	n	9.8	n	n
COCc1ccc(CN2CCCC(C(=O)Nc3ccccc3-c3ccc(OC)cc3)C2)o1 (stereo not drawn)	n	n	n	n
CCn1c(/C=C/c2c[nH]c3ccccc23)nc2ccccc2c1=O	n	n	n	n
CCCC(=O)C1=C(O)C(C(=O)OC)C(C)(C)CC1=Nc1cccc2ccccc12 (stereo not drawn)	n	10	n	n
COc1ccc(C(=O)C(CCCCC(CN(C)C)C(=O)c2ccc(OC)cc2)CN(C)C)cc1 (stereo not drawn)	n	n	n	n
COc1cc([C@H]2OC[C@H]3[C@@H]2CO[C@@H]3c2ccc(O[C@H]3O[C@H](CO)[C@@H](O)[C@H](O)[C@H]3O)c(OC)c2)ccc1O[C@@H]1O[C@H](CO)[C@@H](O)[C@H](O)[C@H]1O	n	n	n	n
COc1ccccc1/C=C/C(=O)OCC(=O)Nc1c(C)nn(-c2ccccc2)c1C	n	n	n	n
Cc1cccc(NC(=O)c2cc(C)nc3ccccc23)c1	n	14	n	n
Nc1cc2nsnc2cc1Br	n	13	32	n
CC(NC(=O)c1ccc(F)cc1)c1ccccc1 (stereo not drawn)	n	10	n	n
Clc1ccc2c(N/N=C/c3cccc(Br)c3)ccnc2c1	n	n	n	n
O=C(O)c1cccc(CN2C(=O)c3ccccc3C2=O)c1	n	n	n	n
CCCNC(=O)Cc1c(OC)ccc2cc(Br)ccc12	n	13	n	n
Fc1ccc(NC(=S)NNc2ncc(C(F)(F)F)cc2Cl)c(F)c1	56	n	n	39
COc1ccc(/C(N)=N/OC(=O)c2c(-c3ccccc3Cl)noc2C)cc1OC	n	12	n	n
CCOC(=O)C1=CN(Cc2ccco2)S(=O)(=O)N(C)C1c1ccc2ccccc2c1 (stereo not drawn)	n	n	n	n
Cc1nc(=O)c(-c2ccccc2)c(C)n1-c1ccccc1	n	n	n	n
SMILES	OPRM1-OPRD1 inv	HTR5A ag	OPRM1-OPRD1 ag	HTR5A inv ctr
Cc1ccc(N2CCN(C(=S)c3ccc(-c4cccc([N+](=O)[O-])c4)o3)CC2)cc1	n	n	n	n
CCOC(=O)N1CCN(c2c(NCCCN(C)c3ccccc3)c(=O)c2=O)CC1	n	n	n	n
Cc1nc(NC(=O)/C=C/c2ccccc2)sc1C(=O)Nc1ccccc1Cl	n	n	n	n
C=CCNc1nc(N(c2ccccc2)c2ccccc2)nc(-n2ccnc2)n1	n	12.4	n	n
COc1ccc(F)c(CN2CCC(n3nccc3NC(=O)C3CCOC3)CC2)c1 (stereo not drawn)	n	n	n	n
COc1cccc(/C(O)=C2/C(=O)C(=O)N(CCN(C)C)C2c2ccc(Br)cc2)c1 (stereo not drawn)	n	10	n	n
Brc1ccccc1/C=N/Nc1ccc2ccccc2n1	n	n	n	n
Cc1cccc2c1-c1sc(C(=O)Nc3cccnc3)cc1CO2	n	11	n	n
O=C(NCCC(=O)N(CCc1ccccc1)Cc1ccccc1)c1ccc(Br)cc1	n	n	n	n
COc1ccccc1-c1nc(C#N)c(N2CCc3ccccc3C2)o1	n	n	n	n
Cc1ccc(-c2nc3cnccn3c2Nc2ccc3c(c2)OCO3)cc1	n	n	n	n
O=C(NNC(=O)c1cccc2ccccc12)c1ccc(-c2ccccc2)cc1	n	13	n	n
COc1cc(OC)cc(C(=O)Nc2ccc(Nc3ccccc3)cc2)c1	n	n	n	n
O=C(/C=C/c1ccc(Br)cc1)NC1CCCCCC1	n	14	n	n
CC(C)[C@H](NC(=O)c1ccccc1Cl)C(=O)OCC(=O)NC(=O)NC1CCCC1	n	n	n	n
Cc1cc2nccc(-c3ccc(Cl)cc3Cl)n2n1	n	n	n	n
CCN(CC)S(=O)(=O)c1ccc(NC(=O)COc2c(OC)cccc2OC)cc1	n	13	n	n
COc1cc(Br)c(S(=O)(=O)Nc2c(C)n(C)n(-c3ccccc3)c2=O)cc1OC	n	n	n	n
Cc1ccc(NC(=O)CSc2nnc3c(n2)[nH]c2ccccc23)cc1	n	n	n	n
C(=C\c1nccc2c1[nH]c1ccccc12)/c1ccccc1	n	n	n	n
Cc1ccc(OCC(=O)N[C@@H](C)c2nnc3ccccn23)cc1C	n	n	n	n
CCCN1Cc2cc(OC)ccc2-c2ccccc2S1(=O)=O	n	n	n	n
CCOc1[nH]n(-c2ccccc2)c(=O)c1C=Nc1ccccc1	n	13	n	n
COc1ccc(/C=C2/SC(=S)N(CCC(=O)N3CCN(C)CC3)C2=O)cc1	n	13.6	n	n
CC(=O)NS(=O)(=O)c1ccc(NC(=O)COc2cccc3c2OC(C)(C)C3)cc1	n	n	n	n
SMILES	OPRM1-OPRD1 inv	HTR5A ag	OPRM1-OPRD1 ag	HTR5A inv ctr
Cc1nonc1CC(=O)N1CCCC(C(=O)c2cccc(C(F)(F)F)c2)C1 (stereo not drawn)	n	n	n	n
Cc1ccc(-c2csc(NC(=O)CSc3nnc4c(n3)[nH]c3ccccc34)n2)cc1	n	13.4	n	n
CC(Sc1nccn1C)C(=O)Nc1ccc(Cl)cn1 (stereo not drawn)	n	n	n	n
COC(=O)C1=C(C)N(Cc2ccccc2)C(=NCc2cccc(Cl)c2)N[C@H]1c1cccc(F)c1	n	n	28	n
O=C(CCC(=O)OCc1cccc([N+](=O)[O-])c1)Nc1ccccc1Cl	n	n	n	n
CC(c1ccccc1)n1cc(C(=O)NCC2COc3ccccc3O2)nn1 (stereo not drawn)	n	12.2	n	n
CS(=O)(=O)NCCSCc1ccccc1	n	n	n	n
Nc1nc(Cl)cc(N2CCC(c3cc(-c4ccc(Cl)cc4)n[nH]3)CC2)n1	n	14	n	n
